# SW480 rereplic – DNA re-replication induction in SW480 cells; SW480 DNA re-replication, Hoechst DNA content imaging, 48 h; Potency, µM (doses to about 46.1 µM), for the others: top-dose re-replication activation, usual class: activators; AID 624297; hit rate 1.8% among 340,000; note: % of control where 0% means no effect; nearly all actives have a fitted effect of over 55% in size
#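 250 cells/well; 23 nL cpd via pin tool; 48 hr, 37 C, 5% CO2; Hoechst 40 min; imager read of total nuclear intensity, ex 405/em 500-530 nm.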
# HT1080NT lethal – kills 2HG-producing HT-1080-NT fibrosarcoma cells. AID 686970. HT-1080-NT fibrosarcoma viability, CellTiter-Glo ATP luminescence, 48 h. Potency, µM (top dose mostly 46.1 µM), without a hit: at the highest dose activity, negative = less viability, most hits filed as cytotoxic. hit rate 1.6% among 360,000;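 note: NT is the 2HG producing partner of a matched IDH1 knockdown line; 0% = DMSO-treated cells and -100% = media-only wells without cells; nearly all actives have a fitted effect of over 55% in size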
#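 Fibrosarcoma NT cells, 750 per well in 5% FBS RPMI, were exposed to compound for 48 hours. Viability: CellTiter-Glo luminescence.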
# MCF10A rerep – DNA re-replication induction in MCF 10a cells | MCF 10A DNA re-replication, Hoechst nuclear intensity, 48 h | hit rate 2.9% among 350,000 | Potency, µM (titrated, usually from 46.1 µM), without a hit: at the top dose activity, positive = re-replication, actives largely listed as activators; note: % of control where 0% means no effect; nearly all actives have a fitted effect of over 50% in size
# KB-3-1 tox – KB-3-1 parental cell cytotoxicity; Potency, µM (series often up to 46.1 µM), usual class: cytotoxic; hit rate 1.4% among 400,000; KB-3-1 viability, CellTiter-Glo ATP luminescence, 72 h; note: % is set by controls: 0 for no effect and ±100 for the full control effect; nearly all actives have a fitted effect of over 60% in size
#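 Parental KB-3-1 viability, qHTS format: 72 h compound exposure, 37 °C; CellTiter-Glo; media-only wells and DMSO plates as controls; concentration-effect fits on corrected data.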
# HT1080 IDH1KD tx – kills HT-1080 cells with IDH1 knockdown | hit rate 2% among 360,000 | Potency, µM (top dose mostly 46.1 µM), without a hit: at the highest dose activity, negative = toxicity, actives largely listed as cytotoxic | HT-1080 IDH1 knockdown viability, ATP luminescence, 48 h;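 note: 0% = DMSO wells and -100% = cell-free medium wells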
#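 Cytotoxicity counter-line: IDH1KD HT-1080, 48 h, CellTiter-Glo. Curves classed by r2, magnitude and activity.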
# KB-V1 MDR tox – KB-V1 MDR subline cytotoxicity; KB-V1 MDR cells viability, CellTiter-Glo, 72 h; Potency, µM (doses to about 46.1 µM), usual class: cytotoxic; AID 1347076; hit rate 3.4% among 400,000; note: % is set by controls: 0 for no effect and ±100 for the full control effect; nearly all actives have a fitted effect of over 60% in size
#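 Readout: CellTiter-Glo luminescence, 10 min after addition. Cells: KB-V1 MDR subline, 72 h at 37 degrees C with compound. Analysis: corrected, normalized data fitted to concentration-effect curves.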
# An asterisk follows results filed as active; i = inactive; ? = inconclusive; . = not tested or not shown; [ ] = remark or other dose. Rows were chosen to be rich in hits. Some 8% of all compounds tested hit in one or more screens of this group. Calls come from the whole dose curve; as a rule, active = well fitted curve in the direction sought with a large enough effect; inconclusive = small, poorly fitted or top-dose-only effect, or another doubt; inactive = no such curve, though single readings can be large; an effect the other way counts as inactive or inconclusive. Potency is the fitted concentration of half-maximal effect.
SMILES,SW480 rereplic,HT1080NT lethal,MCF10A rerep,KB-3-1 tox,HT1080 IDH1KD tx,KB-V1 MDR tox
CCc1ccc(OCc2cc(=O)n3c4c(sc3n2)CCCC4)cc1,.,.,.,i,.,i
Cc1cccc(C)c1N(CC(=O)Nc1cc(Cl)ccc1Oc1ccccc1)S(C)(=O)=O,-3%,-3%,-3%,i,-10%,i
CCOc1ccc(-n2c(SCC(=O)Nc3cccc(Cl)c3)nc3c(oc4ccccc43)c2=O)cc1,.,.,.,i,.,i
O=C(Nc1ccc(N2CCN(C(=O)c3cccs3)CC2)cc1)c1ccccc1Cl,23µM*,?,?,16µM*,9.2µM*,?
COc1ccc(/C=C/C(=O)NC(C)CCc2ccccc2)cc1OC (stereo not given),?,-1%,9%,i,1%,i
CC(=O)N1N=C(c2cccc([N+](=O)[O-])c2)OC1c1ccc(Cl)cc1Cl (stereo not given),-2%,-10%,?,i,0%,21µM*
COC(=O)N/N=C/c1cn(Cc2ccc(Cl)cc2Cl)c2ccccc12,?,-18%,?,?,-24%,16µM*
CCOc1ccc(NC(=O)Cn2cc(S(=O)(=O)NC)c(S(=O)(=O)NC)c2)cc1,.,.,.,i,.,i
CCc1cc(C(=O)N/N=C/c2ccc(OC)cc2)c2ccccc2n1,?,?,16µM*,?,?,?
Cc1ccc2c(c1)Cc1c(nc(-c3ccc(F)cc3)nc1SCC(=O)N1CCCCC1)O2,.,.,.,i,.,i
O=C(N/C(=C/c1cccs1)C(=O)N1CCCCCC1)c1ccccc1,2%,3%,14%,i,9%,21µM*
CN1CCN(Cc2c(O)ccc3cc(-c4ccccn4)c(=O)oc23)CC1,9.2µM*,10%,23µM*,i,11%,?
Cc1ccc(C(=O)N/N=C/c2ccc(-c3ccc(Br)cc3[N+](=O)[O-])o2)o1,-3%,-1%,5.8µM*,i,?,i
O=C(Nc1ccc(C(=O)OC2CCCCC2)cc1)c1ccncc1,4%,?,0%,?,?,i
Cc1cccc(C)c1NC(=O)Cn1cnc2c(=O)n(C)c(=O)n(C)c21,-16%,-1%,-1%,i,2%,i
COc1cc(C=C(C(C)=O)C(C)=O)ccc1O,0%,0%,?,i,-2%,i
Oc1c(Br)cc(Br)cc1/C=N/NC(=S)N[C@H]1CC2C=CC1C2 (stereo not given in full),?,?,5.8µM*,?,21µM*,?
O=C(N/N=C/c1cccs1)c1cc(-c2ccncc2)nc2ccccc12,?,-58%,?,?,-54%,1.8µM*
Cc1ccc(-c2nn3c(C)nnc3c3ccccc23)cc1S(=O)(=O)NCc1ccco1,-4%,-1%,-9%,i,-5%,15µM*
COc1ccc(/C=N\NC(=O)c2ccccc2F)cc1COc1ccc(F)cc1F,12µM*,2.3µM*,?,5.2µM*,2.3µM*,?
Cn1c(CCN2CCN(c3ccccn3)CC2)nc2cc(NS(=O)(=O)c3ccccc3)ccc21,?,-1%,23µM*,i,-28%,i
O=C(O)CNC(=O)c1ccc(OC(F)F)cc1,-8%,10%,26%,i,-5%[9.24 µM],i
CCOc1ccccc1NC(=O)c1c(NC(=O)C(C)Oc2ccc(Cl)cc2)sc2c1CCCCC2 (stereo not given),.,.,.,i,.,i
CCCNC(=O)NS(=O)(=O)c1ccc(Cl)cc1,0%,0%,4%,i,8%,i
CCc1ccccc1NC(=O)Cn1c(=O)n(CCc2ccccc2)c(=O)c2sc3ccccc3c21,.,.,.,i,.,i
Cc1ccccc1OCCNc1cc(N2CCCCC2)ccc1[N+](=O)[O-],0%,-14%,24%,i,-19%,?
CCc1ccc(-c2cc(C(F)(F)F)n3nc(C(=O)Nc4c(C)nn(Cc5ccccc5Cl)c4C)cc3n2)s1,10µM*,17%,3.3µM*,i,-7%,?

# Compound activity (PubChem)
